Measurements as given in PubChem BioAssay AID485364 (National Center for Advancing Translational Sciences (NCATS), 2010).
About 11,000 (3.1%) of roughly 360,000 compounds were called active. A call without a number means that no potency is given here. About 4% were inconclusive and are not listed. Calls come from the whole dose curve; as a rule, active = well fitted inhibition curve with a large enough effect; inconclusive = small, poorly fitted or top-dose-only effect; inactive = no such curve, though single readings can be large or run the other way. Many of the other results were omitted from the sample, so actives are more common in it than they were.

The molecules below were run against Schistosoma mansoni thioredoxin glutathione reductase (TGR) (UniProt Q962Y6) (assay: qHTS Assay for the Inhibitors of Schistosoma Mansoni Peroxiredoxins). Conditions: purified TGR, DTNB reduction, TNB absorbance 405 nm; series mostly up to 114 µM.
How it was run: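 First, TGR (20 nM dispensed) and NADPH were mixed with compound. Second, a 15 min room-temperature incubation followed. Third, further NADPH and then DTNB were added to start the reaction. Finally, TNB absorbance was monitored kinetically.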
Note: nearly all actives have a fitted effect of over 60% in size.
Potency is the fitted concentration of half-maximal effect.

SMILES	Potency
CCOc1ccc(CCNC(=O)c2cc3c(=O)n(C)c4ccccc4c3n2C)cc1	inactive
O=C(O)c1cc(Cl)c(Cl)cc1C(=O)Nc1cccc2ncccc12	inactive
CCCCNC(=O)c1cc(-c2ccc(Cl)c(Cl)c2)on1	inactive
Cc1ccc(S(=O)(=O)c2nc(-c3cccs3)oc2N2CCCCC2)cc1	inactive
c1ccc(C2c3[nH]c4ccccc4c3CCN2Cc2cccn2-c2cccnc2)nc1 (stereo not drawn)	15.8 µM (active)
CCC(=O)N1N=C(c2ccc(OC)cc2)CC1c1cn(-c2ccccc2)nc1-c1cccs1 (stereo not drawn)	inactive
Cc1nnc(SCC(=O)NC2CCCC2)s1	inactive
NS(=O)(=O)c1ccc(-c2ccc(/C=C3\SC(=O)NC3=O)o2)cc1	inactive
CSCCC1NC2(C(=O)Nc3ccc(Cl)cc32)[C@@H]2C(=O)N(C3CCCC3)C(=O)[C@H]12 (stereo partly drawn)	31.6 µM (active)
CCOC(=O)c1ccccc1NC(=O)CC1Nc2ccccc2NC1=O (stereo not drawn)	39.8 µM (active)
COc1ccc(/C=C(/NC(=O)c2ccco2)C(=O)Nc2ccc(C(C)=O)cc2)cc1	inactive
CCCCn1c(N)c(N(CC)C(=O)c2ccccc2C(F)(F)F)c(=O)[nH]c1=O	inactive
CCOC(=O)c1cc2n(c1N)-c1ccccc1C2=O	31.6 µM (active)
COc1cc(NS(=O)(=O)c2ccc(NC(=O)CN3C(=O)c4ccccc4C3=O)cc2)ncn1	inactive
Cc1oc2c(c1C(=O)Nc1ccc(F)c(F)c1)C1=NCCN1C=N2	inactive
Cc1ccc(-c2c3c(=O)n(C)c(=O)n(C)c3cn2-n2cnnc2)cc1	39.8 µM (active)
CCOc1cc(-c2nnc(SCC(=O)NC3CCCC3)nc2-c2ccc(OC)c(OCC)c2)ccc1OC	inactive
COc1ccc(-c2nnc(NC(=O)CS(=O)(=O)c3ccc(Cl)cc3)o2)c(OC)c1	inactive
CCOC(=O)N1CCc2c(sc3c2c(=O)n(-c2ccc(CC)cc2)c(=O)n3C)C1	inactive
Cc1ccc(NC(=O)C2CCCN2C(=O)OCc2ccccc2)cc1C (stereo not drawn)	inactive
COc1ccc(N2CCN(S(=O)(=O)CCNC(=O)C(c3ccccc3)c3ccccc3)CC2)cc1	inactive
Oc1ccc(N=Cc2c(O)ccc3ccccc23)cc1	28.2 µM (active)
C#CC(C)(CC)NC(=O)Cn1nnc(-c2ccc(OCc3c(F)cccc3Cl)cc2)n1 (stereo not drawn)	inactive
CCC1=Nc2cc(C(=O)NCC(C)c3ccccc3)ccc2Sc2ccc(C)cc21 (stereo not drawn)	inactive
COc1cccc(C(C(=O)NC2CCCC2)N(C(=O)c2ccco2)c2cccc(C(C)=O)c2)c1OC (stereo not drawn)	inactive

SMILES	Potency
CCOC(=O)c1ccccc1NC(=S)N1CCC(C(N)=O)CC1	inactive
Cc1nn2c(c1-c1ccccc1)N=C(c1ccco1)CC2c1ccccc1 (stereo not drawn)	10 µM (active)
Cc1ccc(CN2CCCn3nc(C(=O)NCc4ccccc4Cl)cc3C2=O)cc1	inactive
CNC(=S)N/N=C/c1ccc(OCc2ccccc2)c(Br)c1	inactive
COc1cc(OC)c(NC(=O)N2CC3CCCN3c3ccccc32)cc1Cl (stereo not drawn)	inactive
COc1cc(CN2CCC(n3nccc3NC(=O)CCCc3ccccc3)CC2)ccc1O	44.7 µM (active)
COc1cccc(C(c2c(O)cc(C)n(Cc3ccco3)c2=O)N2CCN(c3ccccc3)CC2)c1 (stereo not drawn)	3.16 µM (active)
Cc1ccc(-c2nn(-c3ccccc3)cc2CN(Cc2ccccc2)C(=O)CCC(=O)O)o1	7.94 µM (active)
COc1cc(OC)cc(C(=O)NCCc2csc3nc(-c4ccccc4F)nn23)c1	inactive
COc1ccc(NC(=O)Cn2c(=O)n(CCC(C)C)c(=O)c3cccnc32)cc1Cl	inactive
CCc1ccc(CN(C)C(=O)CCc2nnc(-c3ccc(-c4ccccc4)cc3)o2)nc1	35.5 µM (active)
CN1C(=O)/C(=C/c2ccco2)SC1=Nc1cccc(C(=O)O)c1	14.1 µM (active)
Cc1ccc(C2c3[nH]c4ccccc4c3CCN2C(=O)c2cccc(C)c2)cc1 (stereo not drawn)	inactive
Cc1ccc(S(=O)(=O)Cn2nnnc2CN2CCN(Cc3ccc4c(c3)OCO4)CC2)cc1	inactive
CC(C)c1ccc(S(=O)(=O)N2CCN(C(C)C(=O)NC3CCCC3)CC2)cc1 (stereo not drawn)	inactive
COc1ccc(CCNC(=O)C(=O)NCc2ccccc2C)cc1OC	inactive
N#C/C(=C\c1ccccc1F)c1nc2ccccc2c(=O)[nH]1	inactive
COc1ccc(/C=C/C(=O)OCC(=O)Nc2cccc(Oc3ccccc3)c2)c(OC)c1	inactive
Cc1ccccc1C(=O)Nc1nnc(S(=O)(=O)N(C)c2ccc(Cl)cc2)s1	inactive
Cc1ccc(NS(=O)(=O)c2ccc(-c3ccc(=O)[nH]n3)o2)c(C)c1	inactive
C[C@@H]1C[C@@H]2O[C@H]2/C=C\C=C\C(=O)Cc2c(Cl)c(O)cc(O)c2C(=O)O1	4.47 µM (active)
CCCCc1nn2c(=O)cc(COC(=O)c3ccccc3NC(=O)C(C)(C)C)nc2s1	inactive
N#Cc1cccc(CN2CCC(=O)N(CCO)CC2)c1	inactive
Cc1nc(CN2CCN(C(=O)CCc3nnc(Cc4c[nH]c5ccccc45)o3)CC2)cs1	39.8 µM (active)
O=C(Nc1cccc([N+](=O)[O-])c1)N1CCc2ccccc2C1	inactive

SMILES	Potency
O=C(CN1CCN(c2ccc(Cl)cc2)CC1)c1ccccc1	17.8 µM (active)
C=CCOC(=O)C1=C[C@@H](c2ccccc2)C[C@@H](OCc2ccc(CO)cc2)O1	inactive
O=C(Nc1ccc(C(=O)O)cc1)/C(=C\c1ccccc1)NC(=O)c1ccc(Br)cc1	inactive
COc1ccccc1CNS(=O)(=O)c1cc(Br)cc2c1N(C(C)=O)C(C)C2 (stereo not drawn)	inactive
Cc1cccc(S(=O)(=O)c2cn(Cc3ccccc3)c3cc(N4CCOCC4)c(F)cc3c2=O)c1	inactive
COc1cc(C)ccc1OCCSc1nc2ccc(NC(=O)c3ccc(C)cc3)cc2s1	inactive
CCOC(=O)c1sc(NC(=O)CCN2CCOCC2)c(C(=O)OCC)c1C	inactive
O=C(NCC(c1cccnc1)N1CCc2ccccc21)c1cccc(C(F)(F)F)c1 (stereo not drawn)	inactive
COc1cccc(NC(=O)COC(=O)CCOc2ccccc2OC)c1	inactive
CC(=O)N1c2ccccc2CC1C(=O)N1CCN(c2ccc(F)cc2)CC1 (stereo not drawn)	inactive
C/C(=N\N1CCN(Cc2ccc(C)cc2)CC1)c1ccco1	inactive
CCOC(=O)c1ccc(NC(=O)CCS(=O)(=O)c2ccc3c(c2)oc(=O)n3C)cc1	inactive
C=CCn1c(SCC(=O)NCCCO)nc2sc3c(c2c1=O)CCC3	inactive
Cc1ccccc1CN1C(=O)c2ccccc2Sc2ccc(C(=O)NCCCN3CCOCC3)cc21	inactive
Cc1cc(C(=O)OCC(=O)Nc2ccccc2Cl)c(C)o1	inactive
COC(=O)c1cc(NC(=O)CCS(=O)(=O)c2cc(Br)cc3c2N(C(=O)C2CC2)CC3)cc(C(=O)OC)c1	inactive
CC1=C(C)CC(C(=O)NC(C)CCc2ccccc2)C(C(=O)O)C1 (stereo not drawn)	inactive
CCN(c1ccc(Cl)cc1)S(=O)(=O)c1nnc(NC(=O)c2ccco2)s1	inactive
CCOC(=O)c1ccc(NC(=O)c2nc(SCc3ccc(F)cc3)ncc2Cl)cc1	inactive
Cc1ccc2nc(N3CCN(c4cccc(Cl)c4)CC3)c3nnnn3c2c1	inactive
CCc1ccc(Nc2nn3c(=O)c4cc5c(cc4nc3s2)OCO5)cc1	inactive
CCOC(=O)c1ccc(NC(=O)C2CC(=O)N(c3ccc(C(C)C)cc3)C2)cc1 (stereo not drawn)	inactive
Oc1ccc(-c2nc3ccc(Cl)cn3c2Nc2ccc3c(c2)OCO3)cc1	inactive
Cc1ccc(-c2nnc(Nc3ccc(OCC(N)=O)cc3)c3ccccc23)cc1S(=O)(=O)NCC1CCCO1 (stereo not drawn)	inactive
CC(C)(C)OC(=O)N1CCC(c2c(C(=O)NCc3ccccn3)cnn2-c2ccc(F)cc2)CC1	inactive

SMILES	Potency
CCOC(=O)c1c(NC(=O)c2ccc(S(=O)(=O)N3CCCC(C)C3)cc2)sc2c1CCN(C(C)C)C2 (stereo not drawn)	inactive
COc1ccc(Br)cc1CNC(=O)c1cc(=O)[nH]c2ccc(S(=O)(=O)N3CCCC3)cc12	inactive
Cc1c(-c2nsc(NC(=O)c3cccc(Cl)c3)n2)nnn1-c1ccccc1C(F)(F)F	inactive
CCc1nc2cccnc2n1-c1ccc(C(=O)O)cc1	44.7 µM (active)
Cc1nc2ccccn2c(=O)c1NC(=O)c1c(F)cccc1F	inactive
CCCCc1ccc(NC(=S)NCCCN2CCOCC2)cc1	50.1 µM (active)
CCCCN(CC(=O)Nc1cccc(S(=O)(=O)N2CCCC2)c1)Cc1nc2ccccc2c(=O)[nH]1	22.4 µM (active)
COCCNC(=O)c1ccc2c(c1)N(Cc1cccc(Cl)c1)C(=O)c1ccccc1S2(=O)=O	inactive
CCOc1cccc(-c2nn3c(-c4ccccn4)nnc3s2)c1	inactive
CN(CC(=O)Nc1cccc(C(F)(F)F)c1)S(=O)(=O)c1cccs1	inactive
CC1CCCN(CC(O)COCc2ccccc2)C1 (stereo not drawn)	inactive
Cc1cccc(OCCSc2nc3ccccc3n2CC(=O)N2CCCCC2)c1C	inactive
O=C(Nc1ccc(N2CCOCC2)cc1)c1ccc2c(c1)OCO2	inactive
CC(=O)NCC(O)c1ccc([N+](=O)[O-])cc1 (stereo not drawn)	inactive
CCOc1ccc(CN2CCN(Cc3c[nH]c4ccccc34)CC2)cc1	inactive
Cc1cc(C(=O)CCl)c(C)n1CC1COc2ccccc2O1 (stereo not drawn)	10 µM (active)
COC(=O)COc1cc(C)cc2oc(=O)c3c(c12)CCCC3	inactive
CC(C)OCCCNC(=O)CNC(=O)c1cccs1	inactive
Cc1ccc(Cl)cc1N1CCN(C(=O)CN2C(=O)COc3ccc(S(=O)(=O)N4CCOCC4)cc32)CC1	inactive
COc1ccc(N2CCN(C3=NS(=O)(=O)C(c4cccc(Br)c4)=C3C)CC2)cc1	inactive
O=C1c2ccccc2C(=O)N1CCOc1ccc(F)cc1	inactive
Cc1ccc(C(=O)Oc2ccc(C(=S)N3CCOCC3)cc2)cc1	inactive
Cc1oc2ncn(CC(C)C)c(=O)c2c1C(=O)N1CCN(c2ccccc2F)CC1	inactive
